From PubChem BioAssay AID1347416 (National Center for Advancing Translational Sciences (NCATS), 2020)
Out of some 4,100 compounds screened, about 1,600 (39%) were called active. About 25% were inconclusive and are not listed. Calls follow the shape of the dose curve; as a rule, active = well fitted inhibition curve with a large enough effect; inconclusive = small, poorly fitted or top-dose-only effect; inactive = no such curve, though single readings can be large or run the other way. This is one part of the list.

Assay: qHTS Validation assay for Inhibitors of Plasmodium falciparum Dd2 growth in vitro; also: nearly all actives have a fitted effect of over 70% in size
Conditions: P. falciparum Dd2 in RBCs, SYBR Green growth, 72 h; series mostly up to 28.7 µM
Outline: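 P. falciparum Dd2-infected red blood cells (2.5% hematocrit, 0.3% parasitemia) grown 72 h at 37 °C under 5% O2 with compounds in a titration, 29 uM to 0.5 nM final. Growth read as SYBR Green-1 fluorescence after ~16 h lysis; artesunate 300 nM as positive control.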
Potency is read from the fitted curve at half-maximal effect.

| SMILES | Potency |
| --- | --- |
| O=C(Nc1ccc(Br)cc1F)c1cc(S(=O)(=O)NC2CCCC2)ccc1F | inactive |
| CCOc1cc(C2c3c(-c4ccccc4O)n[nH]c3C(=O)N2Cc2cccnc2)ccc1O (stereo not drawn) | inactive |
| CN(C(=O)c1ccc2c(c1)N(Cc1ccc(F)cc1)C(=O)c1ccccc1S2(=O)=O)C1CCCCC1 | inactive |
| Fc1ccc(-c2csc3ncnc(Cl)c23)cc1 | 3.35 µM (active) |
| CCOC(=O)CCn1nc(-c2ccc(C)cc2)c2ccccc2c1=O | inactive |
| Cc1nn(-c2ccccc2)c2c1C(c1cccnc1)N1C=C(S(=O)(=O)N3CCCCC3)C=CC1=N2 (stereo not drawn) | 15 µM (active) |
| CCCN(CC1CCOC1)C(=O)c1ccc(F)c(Cl)c1 (stereo not drawn) | inactive |
| Cc1nn2c(c1-c1ccccc1-c1ccccc1)N(CCC(C)C)CCC2 | 0.243 µM (active) |
| Cc1c(C#N)c2ccccc2n1CCOc1ccccc1F | 1.68 µM (active) |
| COc1ccc(CC(=O)N2CCC(Oc3ncccc3C(=O)N3CCCCC3)C2)cc1 (stereo not drawn) | 9.44 µM (active) |
| Cc1cc(Cl)ccc1NC(=O)N1C[C@H](c2nc(-c3cccnc3)no2)[C@@H](C)C1 | inactive |
| COc1ccc(OC)c(S(=O)(=O)Nc2ccc(O)c3ccccc23)c1 | 8.41 µM (active) |
| COc1ccc(NC(=O)CCn2ccn3nc4c(c3c2=O)CCCC4)cc1OC | inactive |
| COc1ccc(C)cc1NC(=O)N1CCCC2(C1)Nc1cccnc1NC2=NC1CCCC1 (stereo not drawn) | 6.68 µM (active) |
| COc1ccc(Nc2ccccc2NC(=O)c2ccccc2Br)cc1 | 5.96 µM (active) |
| CN(C)c1cc(N2CCCC(NC(=O)NCc3ccccc3)C2)ncn1 (stereo not drawn) | inactive |
| O=C(O)c1ccc(C2SCC(=O)N2Cc2ccco2)cc1 (stereo not drawn) | inactive |
| O=c1[nH]c(N2CCOCC2)nc2c1CCN(Cc1cc(Cl)ccc1F)CC2 | 2.37 µM (active) |
| COc1ccc2nc(C[C@@H]3C[C@@H](C(C)C)[C@H](CNCc4ccccc4OC)C=C3C)[nH]c2c1 | 9.44 µM (active) |
| COc1ccc(CN2CCC3(CC(c4ccc(OC)cc4)=NO3)C2)cc1 (stereo not drawn) | inactive |
| COc1ccccc1CN1CCOCC2(C1)CN([S+](=O)([O-])c1ccccc1)C2 | 12.2 µM (active) |

| SMILES | Potency |
| --- | --- |
| COc1ccc(C2Sc3ccccc3NC3=C2C(=O)c2ccccc23)c(OC)c1OC (stereo not drawn) | 0.75 µM (active) |
| Cc1ccc(NC(=O)CSc2n[nH]c(-c3ccccn3)n2)cc1 | inactive |
| Cc1sc2nc(-c3ccccn3)[nH]c(=O)c2c1-c1ccccc1 | 13.3 µM (active) |
| CCN(Cc1ccccc1)C(=O)CCC[C@@H]1[C@H]2CCCN3CCC[C@@H](CN1C(=O)c1ccccc1)[C@@H]23 | 13.3 µM (active) |
| CN(C)c1ccc(C(=O)NCc2nnc3cc(-c4nc(C5CC5)no4)ccn23)cc1 | inactive |
| CCOc1ccc(C(C)NC(=S)NC2CCCCC2)cc1OCC (stereo not drawn) | 0.211 µM (active) |
| O=C(NCCNc1ccnc2cc(Cl)ccc12)c1ccccc1F | 1.68 µM (active) |
| CCCc1noc(-c2ccn3c(CNC(=O)c4cccc(N(C)C)c4)nnc3c2)n1 | inactive |
| O=C(CCSc1nc(-c2ccco2)cc(C(F)(F)F)n1)Nc1cccc(O)c1 | inactive |
| Cc1c(CN2CCN(CC(C)(C)C)C(CCO)C2)[nH]c2ccccc12 (stereo not drawn) | 9.44 µM (active) |
| CC1CCCN(Cc2c(O)ccc3c(=O)c(-c4ccc(Cl)cc4)c(C(F)(F)F)oc23)C1 (stereo not drawn) | 0.842 µM (active) |
| O=C(COc1ccc(F)cc1)N1CCC(c2noc(-c3ccncc3)n2)C1 (stereo not drawn) | inactive |
| O=C(c1ccccc1F)N1CCC2(CC1)COc1ccccc1CN2 | 4.33 µM (active) |
| Cc1ccc2c(c1)c(C(=O)N1CCC3(CCNC(=O)CC3)CC1)nn2C | inactive |
| O=C(COc1ccccc1)N[C@H]1CO[C@H]2[C@@H]1OC[C@@H]2n1nnnc1Oc1ccc2c(c1)OCO2 | inactive |
| O=C(NCc1ccco1)C1CCc2sc(C(=O)N3CCCCCC3)cc2C1 (stereo not drawn) | inactive |
| Cc1cn2nc(-c3nc(C4CCCN(C(=O)c5cccc(Cl)c5)C4)no3)cc2c(=O)[nH]1 (stereo not drawn) | inactive |
| COc1ccccc1NC(=O)c1nn(C)c2c1CS(=O)(=O)c1ccccc1-2 | inactive |
| O=C1C(Nc2ccccc2)=C/C(=N/S(=O)(=O)c2cccs2)c2ccccc21 | 0.335 µM (active) |
| COc1cc(OC)c(OC)cc1CN1CCc2nc(N(C)C)[nH]c(=O)c2CC1 | inactive |
| CC1CCCN(Cc2c(O)ccc3c(=O)c(Oc4ccc(C(C)(C)C)cc4)c(C(F)(F)F)oc23)C1 (stereo not drawn) | 0.299 µM (active) |

| SMILES | Potency |
| --- | --- |
| CCOc1ccc(-c2cc3c(=O)n(CCNC(=O)c4ccc(C#N)cc4)ccn3n2)cc1 | inactive |
| Cc1cccc(-c2nnc(SCC(=O)NC3CC3)n2C)c1 | inactive |
| Cc1oc2ccc(O)c(CN(C)Cc3ccccc3)c2c1C(=O)Nc1cccc(C(F)(F)F)c1 | 2.11 µM (active) |
| Cc1cccc(N2CCN(c3nc4ccccc4c4nnc(C)n34)CC2)c1C | 5.31 µM (active) |
| CCc1cccc(NC(=O)c2ccc3c(c2)N(C)C2CCCCN2C3=O)c1 (stereo not drawn) | inactive |
| O=C(NCc1ccc(F)cc1)c1c2c(nc3ccccc13)C(=O)N(C1CCCCC1)C2 | inactive |
| COc1ccc(C(O)(CCC(C)C)C(CN2CCOCC2)c2ccc(Cl)cc2)cc1 (stereo not drawn) | 6.68 µM (active) |
| O[C@@H]1CC(CNCC2CCCC2)(COc2ccc(C(F)(F)F)cn2)C[C@@H]1O (stereo partly drawn) | 5.31 µM (active) |
| CCOC(=O)c1ccc(NC2=CC(c3ccc(O)c(OCC)c3)N(c3ccc(C(=O)OCC)cc3)C2=O)cc1 (stereo not drawn) | 3.35 µM (active) |
| N=c1c2c3c(sc2ncn1Nc1ccccc1)CCC3 | 3.35 µM (active) |
| OC(CNCc1cccc(Br)c1)c1ccccc1 (stereo not drawn) | 5.96 µM (active) |
| CC1CCN(C(=O)c2cc3c(s2)CCC(C(=O)NCCCN2CCOCC2)C3)CC1 (stereo not drawn) | inactive |
| COc1ccccc1NC(=O)N1CCOc2ccc(CN3CCc4ccccc4C3)cc2C1 | 2.37 µM (active) |
| CCCc1cc(=O)oc2cc(C)cc(OCC(=O)Nc3cccnc3)c12 | 0.531 µM (active) |
| CCn1cc(C(=O)N2CCN(c3cc(Cl)ccc3C)CC2)c(=O)c2cc(S(=O)(=O)N3CCCCC3)ccc21 | inactive |
| CCOC(=O)c1c(C)[nH]c(C(=O)OCc2c(C)noc2C)c1C | inactive |
| Nc1nc2[nH]cc(CCc3ccc(C(=O)N[C@@H](CCC(=O)O)C(=O)O)cc3)c2c(=O)[nH]1 | 7.5 µM (active) |
| COc1cnc(-c2ccccn2)nc1Sc1ccc(Cl)cc1 | 5.96 µM (active) |
| CCN(C(=O)CSc1nc(-c2ccc(C(C)C)cc2)no1)c1ccccc1 | 0.944 µM (active) |
| CCC(C)c1ccc(NC(=O)c2cccnc2)cc1 (stereo not drawn) | inactive |
| Cc1ccc(/C=N/Nc2cc(C)nc(NCc3ccccc3)n2)cc1 | 5.31 µM (active) |
